An excerpt weighted towards active compounds, which were near 5.5% of everything screened.
RORgamma inh: inhibitors of mouse ROR gamma transcriptional activity. P51450. Drosophila S2 Gal4-RORgamma UAS-luciferase reporter, 20 h. Potency, µM (titrated, usually from 53.6 µM), actives largely listed as inhibitors. hit rate 5.4% among 310,000. AID 2551; note: nearly all actives have a fitted effect of over 60% in size
Target sequence (P51450 whole entry, looked up, the tested form may be a part): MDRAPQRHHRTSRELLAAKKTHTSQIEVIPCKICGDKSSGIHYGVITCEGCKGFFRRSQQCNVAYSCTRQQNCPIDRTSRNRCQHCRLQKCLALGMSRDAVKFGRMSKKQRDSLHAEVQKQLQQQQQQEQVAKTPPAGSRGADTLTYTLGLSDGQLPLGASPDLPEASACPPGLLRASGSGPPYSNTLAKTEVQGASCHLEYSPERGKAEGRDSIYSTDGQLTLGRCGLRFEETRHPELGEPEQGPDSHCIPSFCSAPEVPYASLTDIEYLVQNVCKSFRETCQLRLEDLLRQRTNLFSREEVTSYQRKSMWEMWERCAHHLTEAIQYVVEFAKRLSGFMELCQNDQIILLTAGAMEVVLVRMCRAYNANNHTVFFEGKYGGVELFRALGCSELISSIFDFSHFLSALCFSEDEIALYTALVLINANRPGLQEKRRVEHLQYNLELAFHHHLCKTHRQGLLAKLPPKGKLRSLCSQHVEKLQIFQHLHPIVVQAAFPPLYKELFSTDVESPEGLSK
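Using a luciferase readout, inhibitors were identified by reduced reporter activity in Drosophila cells coexpressing a copper-inducible Gal4–ROR gamma fusion and UAS-driven Photinus luciferase, incubated 20 hr after 700 uM copper sulfate.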
BCR signal inh: blocks chronic active B-cell receptor signaling | ABC-DLBCL IkBa-CBG/CBR reporter, luminescence ratio, 4 h | Potency, µM (series often up to 46.1 µM), most hits filed as inhibitors | hit rate 0.05% among 340,000 | AID 493014; active = well fitted inhibition curve with a large enough effect in the signal ratio, with a control signal flat, not every such curve was filed as active; inconclusive = small, poorly fitted or top-dose-only effect, or effect the other way, or a change in a side signal; the % refers to the signal ratio
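TMD8 ABC-DLBCL cells carrying doxycycline-inducible green luciferase fused to IkappaBalpha plus unfused red luciferase were exposed to compounds (up to 46 uM) for 4 hrs at 37C. Activity came from the overlap-corrected green/red luminescence ratio.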
a7 integrin act: integrin-mediated muscular dystrophy alleviation activation | Potency, µM (series often up to 38.3 µM), actives largely listed as activators | hit rate 0.064% among 350,000 | AID 624291 | alpha7betagal myoblasts, beta-gal FDG fluorescence, 48 h; note: nearly all actives have a fitted effect of over 60% in size
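Alpha7betagal+/- myoblasts (passage 13) were plated 16-24 hr, then exposed to compounds (1:260 dilution of DMSO stock) for 48 hours at 37C. After MPER lysis, β-galactosidase reporter activity was read as FDG fluorescence (ex 480/em 540) after 30 minutes.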
VP16 counter: counter-screen for ROR gamma inhibitors: Gal4-VP16 reporter | Drosophila S2 Gal4-VP16 UAS-luciferase, luminescence, 20 h | Potency, µM (titrated, usually from 53.6 µM), actives largely listed as inhibitors | hit rate 3.5% among 310,000 | AID 2546;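 note: Gal4-VP16 expression switched on by copper sulfate through the metallothionein promoter; nearly all actives have a fitted effect of over 50% in size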
uPA generation: blocks generation of uPA at the cell surface | cell surface uPA generation assay, qHTS | Potency, µM (highest dose often 38.3 µM), hits mostly inhibitors | hit rate 0.31% among 330,000 | AID 540303; active = well fitted inhibition curve with a large enough effect; inconclusive = small, poorly fitted or top-dose-only effect; inactive = no such curve, though single readings can be large or run the other way; tested in mouse RAW 264.7 cells; note: nearly all actives have a fitted effect of over 55% in size
Mito fusion act: mitochondrial division inhibition or fusion activation; S. cerevisiae fusion-defective mutant growth rescue, CellTiterGlo 48 h; Potency, µM (top dose mostly 46.1 µM), most hits filed as activators; hit rate 0.23% among 320,000; note: nearly all actives have a fitted effect of over 45% in size
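Growth-rescue viability read-out: after 48 h at the non-permissive 37C in glycerol/ethanol YPEG, yeast mitochondrial fusion mutants are measured by CellTiterGlo luminescence; compounds (23 nl pinned per well) restoring growth score as division inhibitors or fusion activators.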
Hits are given with their value; n = inactive; u = inconclusive; x = no result given; [ ] = another dose, or the depositor's remark. Unless noted, calls come from the whole dose curve; as a rule, active = well fitted curve in the direction sought with a large enough effect; inconclusive = small, poorly fitted or top-dose-only effect, or another doubt; inactive = no such curve, though single readings can be large; an effect the other way counts as inactive or inconclusive.

SMILES	RORgamma inh	BCR signal inh	a7 integrin act	VP16 counter	uPA generation	Mito fusion act
CCOC(=O)c1ccc(NC(=O)c2nc(S(=O)(=O)Cc3ccccc3)ncc2Cl)cc1	7.9µM	u	n	4.5µM	n	n
CCN(Cc1nc2ccccc2c(=O)[nH]1)Cc1nc2ccsc2c(=O)[nH]1	0.447µM	u	n	1µM	n	n
CNc1ccccc1C(C)(C)c1cc(-c2cccc(OC)c2)no1	1.41µM	n	n	u	n	n
Cc1ccc(N2C(=O)N(C(C)C)C(C)(C)CC2(C)O)cc1 (stereo unspecified)	n	n	n	n	n	n
CCC(=O)NC(c1cccs1)c1cc(Cl)c2cccnc2c1O (stereo unspecified)	n	n	n	n	7.08µM	n
CCOC(=O)c1ccc(-c2ccc(C3Nc4ccccc4C(=O)N3O)o2)cc1 (stereo unspecified)	11µM	n	n	u	n	n
CCOC(=O)C(C)Sc1nnc(-c2ccccc2O)n1-c1ccc(C)cc1 (stereo unspecified)	3.16µM	n	n	5.62µM	n	n
Cc1ccc(OCC(=O)NNc2c3ccccc3nc3ccccc23)cc1	10µM	n	n	12.6µM	n	n
COc1ccc2c(c1)O[C@H](c1ccc3c(c1)OCO3)[C@@H](OC(=O)NCCc1ccc(OC)c(OC)c1)C2=O	n	x	x	n	x	x
CCc1ccc(NC(=O)Nc2ccsc2C(=O)OC)cc1	8.9µM	u	n	u	n	n
O=C(COC(=O)c1ccc(Cl)nc1)Nc1cccnc1Cl	x	n	n	x	n	n
Cc1ccccc1NC(=S)NCCC(c1ccccc1)c1ccccc1	5.01µM	n	n	12.6µM	n	n
CCCCNC(=S)Nc1ccc(Cl)cc1	7.1µM	n	n	u	n	n
COC(=O)/C(C#N)=C/c1c(-c2ccccc2)nc2n1CCS2	n	n	n	n	n	n
Cc1ccc(-n2ncc3c(N4CCC(Cc5ccccc5)CC4)ncnc32)cc1	x	n	x	x	x	x
CCCCCNC(=O)CCn1c(=O)[nH]c2ccccc2c1=O	x	n	x	x	x	x
COc1ccc2ccccc2c1/C=N/NC(=O)c1nnn(-c2nonc2N)c1C(C)C	u	n	n	u	n	n
COC(=O)Cn1cc(S(=O)(=O)NCc2ccc(C)cc2)c2cc([N+](=O)[O-])ccc21	n	n	n	n	n	n
C=CCNC(=S)NNC(=O)c1ccc(OCCCC)cc1	8.9µM	n	n	u	n	n
COCCNC(=O)C1CCC(Cn2c(=S)[nH]c3ccccc3c2=O)CC1 (stereo unspecified)	n	n	n	n	n	n
O=C(NCCCN1CCOCC1)c1ccc2c(=O)n(Cc3ccc(Cl)cc3)c(=S)[nH]c2c1	11µM	n	n	u	u	n
O=C(Nc1nccs1)c1ccc(CSc2nnnn2-c2ccccc2)cc1	u	u	n	14.1µM	x	n
Cn1cccc1C(=O)NCCc1ccc(Cl)cc1	u	u	n	n	n	n
O=S(=O)(c1ccccc1)N1CCC2(CCCN(Cc3nccs3)C2)CC1	n	x	x	n	x	x
O=C(Nc1ccc(N2CCOCC2)nc1)c1ccc(C(F)(F)F)cc1	n	u	n	n	n	n
SMILES	RORgamma inh	BCR signal inh	a7 integrin act	VP16 counter	uPA generation	Mito fusion act
Cc1nn(-c2ccc(Cl)cc2)c(=O)c2c(C)noc12	n	n	n	n	n	n
Cc1cc(NC(=O)c2ccc(F)cc2)n(CCOC(=O)c2ccc(F)cc2)n1	u	n	n	n	n	n
CCOC(=O)c1cn2nc(Oc3cccc(C(F)(F)F)c3)ccc2n1	n	u	n	n	n	n
O=C(O)CCC/C=C\C[C@@H]1[C@@H](CC[C@@H](O)CCc2ccccc2)[C@H](O)C[C@@H]1O	n	x	x	n	x	x
Cc1ccc(C(=O)CN(CCCC(N)=O)S(=O)(=O)c2ccc([N+](=O)[O-])cc2)cc1	x	n	n	x	n	n
CCOc1ccc(NC(=S)NNC(=O)c2ccc(Br)cc2)cc1	n	n	n	n	n	n
COc1cc(/C=C2\NC(=S)N(C)C2=O)ccc1OCc1ccccc1F	11µM	n	u	u	n	n
COc1ccc(C(=O)O/N=C(\N)c2ccccn2)cc1	14.1µM	u	n	17.8µM	n	n
CN(C)S(=O)(=O)c1ccc(Cl)c(C(=O)Nc2nc3ccccc3[nH]2)c1	u	u	n	u	n	n
COc1ccc(C(=O)NCCNC(=O)c2ccccn2)cc1	n	n	n	n	n	n
CCn1nnc(-c2ccc(N)cc2)n1	n	n	n	n	n	n
Cc1ccc(NC(=O)c2oc3ccc(S(=O)(=O)N4CCC5(CC4)OCCO5)cc3c2C)c(C)c1	x	n	x	x	x	x
C=CCN(C(=O)CSC1=NC(=O)CN1C(C)=O)c1nc(C)c(-c2ccccc2)s1	13µM	u	n	u	n	n
CCS(=O)(=O)N1Cc2ccccc2CC1C(=O)Nc1nc2ccc(C)cc2s1 (stereo unspecified)	1.3µM	n	n	u	n	n
COC(=O)c1cnn(-c2ccc(F)cc2F)c1/C=N/NC(=S)NC(C)(C)C	1.26µM	n	n	u	n	n
Cn1cccc1/C=C1\SC(=Nc2cccc(O)c2)NC1=O	3.2µM	u	n	u	u	n
CC(OC(=O)c1ncc(Cl)c(Cl)c1Cl)C(=O)NC1(C#N)CCCCC1 (stereo unspecified)	x	n	n	x	n	n
COc1ccc2[nH]c3c(N4CCc5ccccc5C4)ncnc3c2c1	u	u	u	12.6µM	u	n
CC(=O)C1=C(c2ccccc2)N(C(C)=O)n2c(C)nnc2S1	11µM	u	n	18µM	u	n
O=S(=O)(NC(=S)NC1CCCCC1)c1ccc(Br)cc1	4.5µM	n	n	u	n	n
CCCC(=O)N/C(N)=N/c1nc(C)c2ccccc2n1	1.1µM	u	n	n	n	n
Cc1ccc(NC(=O)CSc2nccn2-c2ccccc2)cc1	x	n	x	x	x	n
CCOc1ccccc1N(CC(=O)NCC1CCCO1)C(=O)CCC(=O)Nc1ccccn1 (stereo unspecified)	35.5µM	n	n	n	n	n
COc1ccc(-n2c(=S)[nH]c3cc(C(=O)Nc4ccc(F)cc4)ccc3c2=O)c(OC)c1	10µM	u	n	17.8µM	n	n
CCN(CC)S(=O)(=O)c1ccc(N2CCOCC2)c(NC(=O)c2cccc3c(=O)c(C)c(-c4ccccc4)oc23)c1	x	x	n	x	4.47µM	x
COc1ccccc1-n1ccn(CC(=O)Nc2ccc(C)cc2Cl)c(=O)c1=O	x	u	n	x	n	n
COc1cccc(-c2nnc(NC(=O)c3ccc(S(=O)(=O)N4CC(C)OC(C)C4)cc3)o2)c1 (stereo unspecified)	0.56µM	u	n	1µM	n	n
COC(=O)c1ccc2c(=O)[nH]c(CCl)nc2c1	13µM	n	n	n	n	n
CCCCc1ccc(NC(=S)NCCO)cc1	u	n	n	n	n	n
O=C(Cc1ccc(Br)cc1)Nc1cccc(-c2cn3c(n2)SCC3)c1	n	n	n	n	n	n

Screens (PubChem BioAssay)
